Shown are actives, neighbours in structure and some others; about 3.3% of the full set was active somewhere.
HNF4A DNA FP: change in binding of human HNF4 alpha to DNA | P41235 | HNF4a-FITC DNA binding, fluorescence polarization, 1 h | activity change, % at 10 µM | 360,000 tested, 0.3% active | AID 1224865; in the data active = activity change above about 30%, passing the limit was not always enough
CTSL1 counter: counter-screen for PFM18AAP inhibitors: inhibitors of F. hepatica cathepsin L1; recombinant F. hepatica cathepsin L1, Z-Leu-Arg-MCA fluorescence; inhibition, % at 5.96 µM; 300,000 tested, 0.49% active;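 active = inhibition above the mean of all tested compounds plus 3 SD, set per screening campaign, cut at about 17% in these data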;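 note: 0% = plate median of test compound wells and 100% = 1 µM Z-Phe-Ala-diazomethylketone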
PHOSPHO1 block: inhibitors of human PHOSPHO1 phosphatase | recombinant PHOSPHO1, absorbance phosphatase assay | inhibition, % at 13.3 µM | 290,000 tested, 1.1% active; in the data active = inhibition above about 60%
Target sequence (Q8TCT1 whole entry, looked up): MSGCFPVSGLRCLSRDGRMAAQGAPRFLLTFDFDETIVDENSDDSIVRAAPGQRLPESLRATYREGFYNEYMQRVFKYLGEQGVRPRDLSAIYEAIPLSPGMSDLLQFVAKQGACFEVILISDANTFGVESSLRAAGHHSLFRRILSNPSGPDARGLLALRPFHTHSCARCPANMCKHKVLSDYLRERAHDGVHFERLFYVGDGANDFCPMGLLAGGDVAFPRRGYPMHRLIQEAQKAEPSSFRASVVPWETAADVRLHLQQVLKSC
Rpn11 inh: blocks the human proteasome subunit Rpn11 | O00487 | human 26S proteasome, Ub4-pepOG fluorescence polarization; 20S core pre-blocked with epoxomicin | inhibition, % at 20 µM | 360,000 tested, 0.59% active;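 active = inhibition at 20 µM, scaled to each plate's controls, above about 33%, limit read from the data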
NRP1-CendR mod: alters CendR peptide binding to human NRP-1; O14786; FAM-RPARPAR peptide binding to NRP-1, fluorescence polarization; 360,000 tested, 0.85% active; AID 602438; inhibition, % at 25 µM;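 active = inhibition or corrected inhibition above about 18%, plus a signal ratio from 0.5 to 1.5, limit read from the data, passing the limit was not always enough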
TPT1 inh: C. albicans TPT1 enzyme inhibition; recombinant caTPT1, FP RNA substrate dephosphorylation; inhibition, % at 5 µM; 300,000 tested, 0.81% active; AID 1962;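 active = inhibition above the mean of all tested compounds plus 3 SD, set per screening campaign, cut at about 24% in these data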;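 note: plate controls were DMSO alone for no effect and ferristatin control at 100 nM for full effect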
TPT1 inh confirm: TPT1 (C. albicans) inhibition, confirmation. shares compounds with TPT1 inh. recombinant caTPT1, fluorescence polarization, RNase T1 coupled. inhibition, % at 5 µM. 2,400 tested, 74% active;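 active = inhibition above the primary screen limit, the mean inhibition of all tested compounds plus 3 SD, cut at about 25% in these data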
RNase T1 counter: blocks Aspergillus oryzae RNase T1, a TPT1 counter-screen; shares compounds with TPT1 inh; RNase T1 cleavage, fluorescence polarization, 1536-well; inhibition, % at 5 µM; 2,400 tested, 83% active;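 active = inhibition above the solvent-only control well mean plus 3 SD, limit set per screening run, cut at about 23% in these data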;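 note: plate controls were DMSO wells with enzyme for no effect and wells without RNase T1 for full effect; inhibitors block cleavage so intact labeled substrate keeps polarization high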
Target sequence (P00651 whole entry, looked up): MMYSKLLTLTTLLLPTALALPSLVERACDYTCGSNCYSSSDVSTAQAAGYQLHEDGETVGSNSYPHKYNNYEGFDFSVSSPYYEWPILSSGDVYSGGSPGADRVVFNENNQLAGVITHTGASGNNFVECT
Active calls of the source: *; . = not tested or not shown.

SMILES	HNF4A DNA FP	CTSL1 counter	PHOSPHO1 block	Rpn11 inh	NRP1-CendR mod	TPT1 inh	TPT1 inh confirm	RNase T1 counter
O=C(O)Cc1ccc2[nH]c3ccc(CC(=O)O)cc3c2c1	1.3	0.1	-1.6	3.4	-2.0	1.9	.	.
CS(=O)(=O)c1ccc2c(c1)sc1nc(=O)c(/C=C3/C=CC(=O)C(O)=C3)c(N)n12	27.2	6.0	36.8	.	-291.7	45.3*	98.2*	104.0*
CCCn1c(/C=C/c2ccco2)nc2ccccc21	3.7	0.1	9.1	18.6	-47.9	25.0*	38.3*	50.9*
O=C(/C=C/c1ccccc1)OCN1C(=O)c2ccccc2C1=O	0.2	-35.1	19.9	3.6	4.1	-4.3	.	.
N#CC1=C(N)OC2=C(CC/C2=C\c2ccccc2Cl)C1c1ccccc1Cl (centres undefined)	81.1	2.4	-3.5	.	136.3	67.0*	81.2*	89.5*
Cn1c(CN2CCCC2)nc2cc(NC(=O)COc3ccc(Cl)cc3)ccc21	-1.6	4.1	-10.0	5.1	-8.1	59.7*	6.9	11.5
COC(=O)[C@H](CCSC)NC(=O)Nc1cc(OC)cc(OC)c1	0.3	0.2	3.1	-2.2	-3.2	-3.0	.	.
Cc1cccc(Cn2c(C)nc3c(N)c(C)c(C)cc32)c1	1.0	-0.3	20.3	2.6	5.8	-2.4	.	.
COc1ccc(C)cc1Nc1n[n+](-c2ccccc2)c(-c2cc([N+](=O)[O-])cc(OC)c2O)s1	206.9	0.1	-7.3	.	151.5	24.2*	119.6*	120.2*
O=c1c2c3c(sc2ncn1Cc1ccc(F)cc1)CCC3	10.7	-0.5	7.1	-2.1	-65.8	26.8*	25.7*	34.4*
Cc1ccc(NC(=O)N/C=C/c2ccco2)cc1C	6.8	3.3	5.5	.	-63.0	24.2*	60.9*	72.8*
Cc1cc2oc(=O)cc(CN3CCCc4ccccc43)c2cc1C	7.6	0.7	73.8*	.	-80.7	48.4*	43.3*	53.1*
O=C(CN1c2cccc3cccc(c23)S1(=O)=O)N1CCCCC1	2.0	.	.	5.7	-13.1	.	.	.
CCCCN(C)CC(O)Cn1cc(/C=C/C(=O)c2cccs2)c2ccccc21 (centres undefined)	24.1	-1.9	-17.6	.	-131.2	59.2*	60.8*	68.3*
COc1ccc(/C=N/N2C(=N)SCC2=O)cc1	5.9	-2.4	23.6	-2.7	-7.7	-0.4	.	.
O=C1N/C(=N\S(=O)(=O)c2ccccc2)S/C1=C\c1cc([N+](=O)[O-])ccc1O	13.6	5.6	27.9	.	-264.1	76.1*	78.2*	82.9*
COc1ccc(/C=C2/CC/C(=C\c3ccc(OC)c(OC)c3OC)C2=O)c(OC)c1OC	4.9	1.9	0.6	30.3	-18.0	24.4*	36.5*	42.7*
CC1(C)Cc2c(c(N3CCOCC3)nc3sc(-c4ccc(C(=O)O)o4)c(N)c23)CO1	84.8*	3.8	-13.3	.	-213.4	32.8*	35.0*	46.9*
Cc1cccc(N2CCN(C(=O)c3ccc4c(c3)NC(=O)C(CSCc3ccc(F)cc3)N4)CC2C)c1 (centres undefined)	.	1.6	23.9	.	.	122.1*	61.9*	74.3*
Cn1c(N/N=C/c2cc3ccccc3nc2Cl)nc2ccccc21	60.3*	0.4	-15.9	10.1	-77.2	68.9*	10.0	18.9
N#C/C(=C/c1ccc(N2CCCCCC2)o1)c1ccc(F)cc1	84.3	9.2	.	.	-145.6	157.9*	182.0*	167.6*
CCNc1ccc(Br)cc(C(=O)/C=C/c2ccc(Cl)cc2)c1=O	-1.4	1.5	-1.0	31.4	-111.8	64.3*	45.7*	70.6*
CCN1CC2=C(OC(N)=C(C#N)C2c2cccs2)/C(=C\c2cccs2)C1 (centres undefined)	5.2	-3.4	11.3	.	-29.8	25.7*	14.2	21.4
CSc1nnc(Cn2c(=O)sc3ccccc32)n1CCc1ccccc1	1.2	2.1	18.6	-6.0	-3.6	-2.4	.	.
COc1ccc(-c2n[nH]c(=S)n2/N=C/C=C/c2ccccc2OC)cc1	-1.0	1.1	-4.5	1.8	-18.3	0.6	.	.
SMILES	HNF4A DNA FP	CTSL1 counter	PHOSPHO1 block	Rpn11 inh	NRP1-CendR mod	TPT1 inh	TPT1 inh confirm	RNase T1 counter
Cc1cc(C(=O)N2CCN(c3ccc(F)cc3)CC2)on1	3.0	2.1	25.4	-1.8	7.1	-2.1	.	.
CC(=O)c1c(N2CCN(c3ccccc3)CC2)nc(=S)n(-c2ccccc2)c1C	12.9	-1.1	10.5	32.6	-104.7	77.6*	25.9*	35.2*
Cc1ccc(N2C(=O)C3C4CCC(O4)C3C2=O)c(OC(F)F)c1 (centres undefined)	1.2	.	.	-4.3	-14.0	.	.	.
COC(=O)/C=C1\OCc2cc(OCc3ccccc3)ccc21	-1.0	.	.	.	11.4	.	.	.
O=C(O)c1cccc(-c2ccc(/C=c3/sc4nc5ccccc5n4c3=O)o2)c1	38.3*	2.8	85.0*	.	-248.8	97.0*	117.5*	121.3*
COC(=O)c1ccc(CSc2ccc3nnc(-c4ccc(F)cc4)n3n2)o1	1.1	1.1	-5.3	-0.4	5.1	-1.9	.	.
Cc1c(Cl)cnc(NC(=O)COC(=O)CNC(=O)c2ccccc2)c1Cl	-2.6	.	.	2.1	-7.7	.	.	.
O=C(COc1ccc(Br)cc1)N(Cc1nnc(-c2ccccc2Cl)o1)C1CC1	3.4	.	.	6.4	-4.9	.	.	.
C[C@@H]1NC(=O)c2cc([N+](=O)[O-])cc(I)c2NCCCC[C@@H](C(N)=O)NC(=O)[C@H](CCC(=O)O)NC1=O	-3.7	12.5	11.1	-5.5	-21.1	-5.2	.	.
COc1ccc(C(=O)Nc2cccc(C(=O)N3CCN(C)CC3)c2)cc1	-0.8	-0.8	-6.6	-6.4	9.8	-5.0	.	.
Nc1nonc1-n1nnc(C(=O)N/N=C/c2cc(Br)ccc2O)c1CNc1ccccc1	7.7	0.6	27.6	34.5	-0.8	7.3	.	.
O=C(O)c1ccccc1-c1ccc(/C=C/c2cc(C(F)(F)F)[nH]c(=O)n2)o1	47.3	.	-64.3	.	135.1	.	.	.
CN(C(=O)c1cc(C(=O)N(C)c2ccccc2)cc([N+](=O)[O-])c1)c1ccccc1	5.5	-0.2	44.4	-2.7	6.2	1.4	.	.
CN1CCN(S(=O)(=O)c2cccc(C(=O)Nc3sc4c(c3-c3nc5ccccc5[nH]3)CCCC4)c2)CC1	0.1	-1.0	-12.5	33.4	-17.5	32.9*	34.8*	48.0*
Cc1n[nH]c(=O)c2c(NC(=O)CSc3nc4ccccc4c(=O)n3CCCOC(C)C)oc(C)c12	3.5	1.3	47.6	3.0	-1.0	-2.0	.	.
COC(=O)C1CC2=C(CCCC2=O)NC1=O (centres undefined)	0.5	.	.	4.8	-2.0	.	.	.
COC(=O)C(C)n1nnc2sc(-c3ccccc3)cc2c1=O (centres undefined)	2.1	-0.2	-5.3	5.4	-5.0	26.2*	27.5*	33.0*
COc1ccc(-n2c(O)c(/C=N/NS(=O)(=O)c3cccc([N+](=O)[O-])c3)c3ccccc3c2=O)cc1OC	114.2	1.9	25.6	.	-160.2	69.9*	114.7*	118.5*
Cc1c(O)c2c3c(cccc3c1O)C(=O)N(c1ccccc1)C2=O	-2.9	2.1	-3.4	-8.7	-5.3	39.2*	27.4*	39.7*
